# Compound activity (PubChem BioAssay)
# Hits are enriched below; roughly 8.8% of the tested compounds scored in any of these assays.
# HT1080 IDH1KD tx – kills HT-1080 cells with IDH1 knockdown; HT-1080 IDH1 knockdown viability, ATP luminescence, 48 h; Potency, µM (top dose mostly 46.1 µM), for the others: top-dose activity, negative = toxicity, usual class: cytotoxic; hit rate 2% among 360,000; AID 686971;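 note: potency is the fitted concentration of half-maximal effect; 0% = DMSO wells and -100% = cell-free medium wells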
#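 Assay cells: HT-1080 with IDH1 knockdown, 750 per well, RPMI/5% FBS. Exposure: 48 h at 37 °C following 2 h pre-incubation. Read: CellTiter-Glo luminescence; fitted concentration-response, curve class assigned.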
# KB-V1 MDR tox – KB-V1 MDR subline cytotoxicity; KB-V1 MDR cells viability, CellTiter-Glo, 72 h; Potency, µM (doses to about 46.1 µM), hits mostly cytotoxic; hit rate 3.4% among 400,000; AID 1347076; note: potency is the fitted concentration of half-maximal effect; nearly all actives have a fitted effect of over 60% in size
#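 Cytotoxicity toward P-gp-expressing KB-V1 cells was determined as loss of CellTiter-Glo luminescence after 72 h at 37 degrees C. Compounds were tested in quantitative HTS format across a concentration range, with curves fitted to normalized data.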
# IL-1B inflam inh – inflammasome signaling inhibition, IL-1 beta readout; activity change, % at 57.5 µM; THP-1 LPS/ATP IL-1B secretion, AlphaLISA, 16 h; stronger effect = lower value; hit rate 4.7% among 360,000; in the data active = activity change below about -50%; inconclusive = mostly about -30% to -49%
#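 THP-1 cells pretreated 1 hr with compounds (up to 57.5 uM final), then stimulated with LPS (250 ng/mL final) plus ATP (1.25 mM final); secreted IL-1B measured by AlphaLISA after 16 hr, decreased signal indicating inhibition.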
# KB-3-1 cytotox – kills parental KB-3-1 adenocarcinoma cells | hit rate 1.4% among 400,000 | KB-3-1 viability, CellTiter-Glo ATP luminescence, 72 h | Potency, µM (series often up to 46.1 µM), usual class: cytotoxic; note: potency is the fitted concentration of half-maximal effect; nearly all actives have a fitted effect of over 60% in size
#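 Viability of parental KB-3-1 cells, measured by CellTiter-Glo luminescence, followed a 72 h incubation at 37 °C with pinned compounds in phenol-red-free DMEM containing 10% FBS.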
# HT1080NT lethal – kills 2HG-producing HT-1080-NT fibrosarcoma cells | HT-1080-NT fibrosarcoma viability, CellTiter-Glo ATP luminescence, 48 h | Potency, µM (doses to about 46.1 µM), without a hit: at the highest dose activity, negative = less viability, usual class: cytotoxic | AID 686970 | hit rate 1.6% among 360,000;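 note: NT is the 2HG producing partner of a matched IDH1 knockdown line; potency is the fitted concentration of half-maximal effect; 0% = DMSO-treated cells and -100% = media-only wells without cells; nearly all actives have a fitted effect of over 55% in size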
#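 Fibrosarcoma NT cells, 750 per well in 5% FBS RPMI, were exposed to compound for 48 hours. Viability: CellTiter-Glo luminescence.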
# * marks the source's active call; other numbers are inactive results; i = inactive; ? = inconclusive; . = not tested or not shown; ! = not active in a repeat. Unless noted, calls come from the whole dose curve; as a rule, active = well fitted curve in the direction sought with a large enough effect; inconclusive = small, poorly fitted or top-dose-only effect, or another doubt; inactive = no such curve, though single readings can be large; an effect the other way counts as inactive or inconclusive. Unless noted, % is set by controls: 0 for no effect and ±100 for the full control effect.
SMILES,HT1080 IDH1KD tx,KB-V1 MDR tox,IL-1B inflam inh,KB-3-1 cytotox,HT1080NT lethal
C=CCN1C(=O)/C(=C\c2ccc(N3CCOCC3)o2)C(=O)NC1=S,-1.4%,i,7.2,i,-1.6%
COc1ccc(S(=O)(=O)Nc2cc([N+](=O)[O-])ccc2OC)cc1,16.4µM*,18.4µM*,27.2,?,13µM*
O=C(NP(=O)(N1CC1)N1CC1)c1cc(I)ccc1I,-5.5%,i,24.3,i,-0.7%
O=C(CN1CCCCC1)c1ccccc1,.,i,.,i,.
CCCC12CN3CC(CCC)(CN(C1)C3c1ccccn1)C2=O (stereo not drawn),-0.4%,2.59µM*!,-3.8,i,1.3%
CC1(C)CCCN1CCC(C(N)=O)(c1ccccc1)c1ccccc1,-0.2%,i,-9.8,i,2.0%
C[C@]12CC[C@H]3C(CCC4(O)CC(O)CC[C@]34C=O)C1=CC[C@H]2c1ccc(=O)oc1 (stereo partly drawn),5.8µM*,i,?,23.1µM*,13µM*
O=C1/C(=C\c2ccncc2)N2CCC1CC2,-4.2%,i,-5.4,i,-1.5%
Cn1c(=O)n(C)c2cc(CNCCc3ccc(F)cc3)ccc21,.,i,.,i,.
CCOC(=O)[C@]12Cc3cc(Cl)ccc3[C@H]1N(C)C(=O)c1cc(OC)ccc12,?,4.11µM*,.,2.59µM*,?
C[C@H]1CCC/C=C/C2C[C@H](O)CC2[C@H](O)/C=C/C(=O)O1 (stereo partly drawn),0.0291µM*,0.411µM*,-63.8*,0.0259µM*,0.0366µM*
Cc1cc(N2CCN(S(=O)(=O)c3ccc(Cl)cc3)CC2)c2ccccc2n1,?,18.4µM*,-64.3*,?,?
O=C(O)c1ccc(-[n+]2c(-c3ccccc3)cc(-c3ccccc3)cc2-c2ccccc2)cc1,15.6%,i,20.9,i,6.2%
CN(C)c1ccc(C(=O)c2ccc(N(C)C)cc2)cc1,2.51µM*,?,27.2,?,7.08µM*
O=C1CC(c2ccccc2Br)c2c(c3ccccc3oc2=O)O1 (stereo not drawn),.,i,.,i,.
CN1CC(C(=O)c2cccc(C(F)(F)F)c2)C(c2ccc(Cl)cc2)C1 (stereo not drawn),-23.0%,i,-82.5*,i,-13.9%
Cc1cc(C=C2C(=O)N(C)C(=O)N(C)C2=O)c(C)n1-c1ccccc1,10.0%,i,1.9,i,7.5%
Oc1ccc2c3c1O[C@H]1c4[nH]c5ccccc5c4C[C@@]4(O)[C@@H](C2)N(CC2CC2)CC[C@]314,?,i,-61.3*,i,?
COC(=O)C1=C(c2ccc(C(C)=O)cc2)C[C@@H]2CC[C@H]1N2C(=O)N1CCCCC1,4.0%,i,-1.2,i,2.8%
Clc1cccc(CNCCc2c[nH]c3ccccc23)c1,16.4µM*,i,-91.9*,i,18.4µM*
O=C1NCN(c2ccccc2)C12CCN(C(c1ccccc1)c1nnnn1Cc1ccccc1)CC2 (stereo not drawn),?,?,-13.3,i,-28.8%
C=C1C(=O)O[C@@H]2C[C@@H](C)[C@@H]3C4OC4C(=O)[C@@]3(C)[C@@H](O)[C@H]12 (stereo partly drawn),9.2µM*,i,-113.0*,i,14.6µM*
Cc1ccc(-n2cc(CNC(C)Cc3cnccn3)c(-c3cccc(C)c3)n2)cc1 (stereo not drawn),?,i,-76.1*,i,?
CC(N)C(=O)NC1C2C(=C(O)CC(O)C2O)C(=O)OC1(C)C(Cl)Cl (stereo not drawn),0.92µM*,18.4µM*,-100.2*,2.06µM*,?
CCCNC(=O)N1[C@H]2CC[C@@H]1C(C(=O)OC)=C(c1ccccc1)C2,16.1%,i,15.6,i,19.2%
SMILES,HT1080 IDH1KD tx,KB-V1 MDR tox,IL-1B inflam inh,KB-3-1 cytotox,HT1080NT lethal
CCCC12CN3CCN(C1)CC(CCC)(C3)C2=O,0.6%,i,12.6,i,3.3%
CC(C)(C)n1cccc1/C=C1\C(=O)NC(=O)N(c2ccccc2)C1=O,-6.9%,i,-7.6,i,5.1%
COc1ccc(CNCCc2c[nH]c3ccccc23)c(OC)c1OC,?,i,-58.1*,i,-1.8%
CCOC(=O)c1c(C)n(CCN2CCN(C)CC2)c2ccc(OC)cc12,-8.3%,?,-28.9,i,2.8%
CS(=O)(=O)c1ccc(C2=C(CNC(=O)c3nccs3)[C@H]3CC[C@@H](C2)N3Cc2ccccc2)cc1,3.5%,i,-2.3,i,0.1%
Cc1cc(OC(=O)N(C)C)nc(-c2ccc(C)c(Cl)c2)n1,-10.8%,i,-15.2,i,-10.2%
O=C(Nc1ccc2c(c1)OCO2)c1cccn(Cc2ccccc2)c1=O,.,i,.,i,.
C/C(=N\Nc1ccccc1)c1c(O)n(-c2ccccc2)c(=O)[nH]c1=O,4.61µM*,i,.,i,?
c1ccc(CNc2c3c(nc4ccccc24)CCC3)cc1,?,?,-93.2*,?,?
Cc1nnc(NC(=O)c2cccn(Cc3ccccc3F)c2=O)s1,.,i,.,i,.
COc1ccc(S(=O)(=O)Nc2cc(C(=O)NC3CCCCCC3)ccc2N2CCOCC2)cc1,?,i,-18.0,i,?
COc1ccc(/C=C/C(=O)c2c(O)n(CCC3=CCCCC3)c(=O)[nH]c2=O)cc1,-9.4%,10.3µM*,-16.0,20.6µM*,-6.6%
N#CC(C#N)=C(C#N)c1ccc(Nc2ccccc2)cc1,2.2%,?,-90.5*,i,-2.0%
CN(C)CC/C=C1\c2ccccc2Sc2ccc(Cl)cc21,?,?,-56.9*,i,20.6µM*
COc1ccc(CC2C(=O)NC(C)C(=O)N(C)C3C(=O)N(C)C(Cc4ccc(O)c(c4)Oc4ccc(cc4)C3O)C(=O)NC(C)C(=O)NC(C)C(=O)N2C)cc1 (stereo not drawn),0.0731µM*,i,-100.8*,0.164µM*,0.461µM*
Cc1ccc(O)c(C(=O)c2cc(C(=O)NCCC(C)C)c(=O)n(CCC(C)C)c2)c1,-5.8%,?,-56.0*,i,-9.0%
